What all share (details): modulator concentration 10 µM
The test system of assay [1] is RAW-Dual (murine macrophage reporter line). The assay can be described thus: NF-kB reporter (SEAP) activity fold change vs agonist alone; higher = enhanced NF-kB activity. In short, it runs like this:
(§1)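 RAW-Dual murine macrophage reporter cells were seeded at 50 000 per well in 384-well plates and pre-incubated 1 hour at 37 °C with compound pin-transferred to 10 μM final. After 1 hour, a PRR agonist was added and cells incubated overnight. Supernatant NF-κB (SEAP, QUANTI-Blue, 620 nm absorbance) and IRF (Lucia luciferase, QUANTI-Luc, luminescence) signals were divided by the mean agonist-only control on the same plate to give fold change. Two replicate plates were averaged, with errors by propagation.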

Assay [2] has the same test system. The assay can be described thus: IRF reporter (Lucia luciferase) activity fold change vs agonist alone; higher = enhanced IRF activity. A digest of the protocol: as §1
For assay [3] the test system is unchanged. The assay can be described thus: viability score (confluency relative to resting cells, overnight) (fraction); higher = more viable, active = viable (0.7 or more). In short, it runs like this: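 Two confluency masks, generated with IncuCyte software over all imaged wells, were applied to IncuCyte images of RAW-Dual macrophages. The cells, in 384-well plates, had been exposed overnight to 10 μM final compound. The viability score is confluency as a fraction of resting cells, and a compound met the cutoff only with both masks above 70% of resting cells.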

Setting [4] is: agonist: CpG ODN 1826 0.5 ug/mL.

± gives the standard deviation.

`O=C1c2ccccc2C(=O)C1c1ccncc1`: the NF-kB reporter in assay [1] (setting [4]) was found to be 0.885 ± 0.066; in assay [1] (agonist: LPS 0.1 ug/mL), 1.03 ± 0.059; in assay [1] (agonist: MPLA […]), 0.944 ± 0.029. The IRF reporter in assay [2] (agonist: 3'3'-cGAMP 10 ug/mL) was found to be 0.757 ± 0.046; in assay [2] (agonist: LPS 0.1 ug/mL), 0.924 ± 0.1; in assay [2] (agonist: MPLA […]), 0.799 ± 0.068. Also, the viability score in assay [3] was 0.994 (active).

In the case of `CS(=O)(=O)N(CC(=O)NCCSCc1cccc(Cl)c1)c1cccc(Cl)c1`, the NF-kB reporter turned out to be 0.978 ± 0.16 in assay [1] (setting [4]), 0.986 ± 0.079 in assay [1] (agonist: LPS 0.1 ug/mL) and 1.1 ± 0.15 in assay [1] (agonist: MPLA […]). For the same compound, the IRF reporter in assay [2] (agonist: 3'3'-cGAMP 10 ug/mL) amounted to 1.02 ± 0.033; in assay [2] (agonist: LPS 0.1 ug/mL) it was 1.08 ± 0.11; in assay [2] (agonist: MPLA […]) it was 1.24 ± 0.42. The viability score in assay [3] is 1 (active).

In the case of `COC1CCN(C2CCN(S(=O)(=O)c3ccccc3)CC2)CC1`, the NF-kB reporter is 0.839 ± 0.077 in assay [1] (setting [4]), 1.01 ± 0.082 in assay [1] (agonist: LPS 0.1 ug/mL) and 0.977 ± 0.062 in assay [1] (agonist: MPLA […]). Also, the IRF reporter in assay [2] (agonist: 3'3'-cGAMP 10 ug/mL) was determined as 0.981 ± 0.065; in assay [2] (agonist: LPS 0.1 ug/mL) it was 1.08 ± 0.14; in assay [2] (agonist: MPLA […]), 1.03 ± 0.23. In addition, in assay [3], the viability score is 1.01 (active).

For `CC(=O)ON=C1C(C)=C(C#N)C2C1C2(C)C` (stereo not drawn), the NF-kB reporter is 1.2 ± 0.096 in assay [1] (setting [4]), 1.01 ± 0.26 in assay [1] (agonist: LPS 0.1 ug/mL) and 0.874 ± 0.32 in assay [1] (agonist: MPLA […]). Further, the results for the IRF reporter in assay [2] (agonist: 3'3'-cGAMP 10 ug/mL), in assay [2] (agonist: LPS 0.1 ug/mL) and in assay [2] (agonist: MPLA […]) were 0.718 ± 0.18, 0.871 ± 0.25 and 0.857 ± 0.33, respectively. Moreover, the viability score in assay [3] is 1.01 (active).

As to `CCN(CC)c1ccc2cc(-c3nnc(NCc4ccc(F)cc4)s3)c(=O)oc2c1`, the NF-kB reporter in assay [1] (setting [4]) amounted to 1.08 ± 0.085; in assay [1] (agonist: LPS 0.1 ug/mL), 0.955 ± 0.059; in assay [1] (agonist: MPLA […]) it was 0.906 ± 0.055. Further, the IRF reporter stood at 0.941 ± 0.035 in assay [2] (agonist: 3'3'-cGAMP 10 ug/mL), 1.08 ± 0.13 in assay [2] (agonist: LPS 0.1 ug/mL) and 0.981 ± 0.085 in assay [2] (agonist: MPLA […]). For the same compound, the viability score in assay [3] is 1.01 (active).

Regarding `O=C(NCC1CCCO1)c1[nH]nnc1-c1ccc(F)cc1` (stereo not drawn), the NF-kB reporter amounted to 1.15 ± 0.16 in assay [1] (setting [4]), 0.996 ± 0.075 in assay [1] (agonist: LPS 0.1 ug/mL) and 1.01 ± 0.05 in assay [1] (agonist: MPLA […]). In addition, the IRF reporter came to 0.999 ± 0.038 in assay [2] (agonist: 3'3'-cGAMP 10 ug/mL), 1.03 ± 0.048 in assay [2] (agonist: LPS 0.1 ug/mL) and 1.1 ± 0.12 in assay [2] (agonist: MPLA […]). In addition, the viability score in assay [3] is 1 (active).

In the case of `CCN(CC)c1ccc(C=NNC(=O)c2ccncc2)cc1`, the NF-kB reporter in assay [1] (setting [4]) turned out to be 1.16 ± 0.11; in assay [1] (agonist: LPS 0.1 ug/mL), 0.926 ± 0.12; in assay [1] (agonist: MPLA […]) it was 1.05 ± 0.06. Also, the IRF reporter in assay [2] (agonist: 3'3'-cGAMP 10 ug/mL) amounted to 0.676 ± 0.12; in assay [2] (agonist: LPS 0.1 ug/mL), 0.948 ± 0.058; in assay [2] (agonist: MPLA […]), 1.11 ± 0.076. Also, in assay [3], the viability score was 0.991 (active).

As for `COC(=O)c1ccc2c(c1)NC(=O)/C2=C(\Nc1ccc(N(C)C(=O)CN2CCN(C)CC2)cc1)c1ccccc1`, the NF-kB reporter in assay [1] (setting [4]) is 1.34 ± 0.2; in assay [1] (agonist: LPS 0.1 ug/mL), 1.18 ± 0.27; in assay [1] (agonist: MPLA […]), 1.02 ± 0.063. For the same compound, the IRF reporter in assay [2] (agonist: 3'3'-cGAMP 10 ug/mL) worked out at 0.325 ± 0.024; in assay [2] (agonist: LPS 0.1 ug/mL), 0.851 ± 0.14; in assay [2] (agonist: MPLA […]), 0.474 ± 0.041. The viability score in assay [3] is 0.998 (active).

With `O=C(NCCN1CCN(c2ccc(Cl)cc2)CC1)c1ccncc1`, the NF-kB reporter turned out to be 0.974 ± 0.076 in assay [1] (setting [4]), 0.99 ± 0.076 in assay [1] (agonist: LPS 0.1 ug/mL) and 1.01 ± 0.027 in assay [1] (agonist: MPLA […]). Also, the IRF reporter was 1.01 ± 0.053 in assay [2] (agonist: 3'3'-cGAMP 10 ug/mL), 1.02 ± 0.081 in assay [2] (agonist: LPS 0.1 ug/mL) and 0.986 ± 0.097 in assay [2] (agonist: MPLA […]). The viability score in assay [3] is 0.998 (active).

With `COc1cc2nccc(Oc3ccc(NC(=O)Nc4cc(C)on4)c(Cl)c3)c2cc1OC`, the NF-kB reporter in assay [1] (setting [4]) is 0.178 ± 0.022; in assay [1] (agonist: LPS 0.1 ug/mL) it was 0.66 ± 0.062; in assay [1] (agonist: MPLA […]), 0.639 ± 0.057. The IRF reporter in assay [2] (agonist: 3'3'-cGAMP 10 ug/mL) was 0.626 ± 0.028; in assay [2] (agonist: LPS 0.1 ug/mL), 0.938 ± 0.066; in assay [2] (agonist: MPLA […]), 1.02 ± 0.1. Also, the viability score in assay [3] is 1 (active).

On to `CC#CC(=O)N1CCC[C@H]1c1nc(-c2ccc(C(=O)Nc3ccccn3)cc2)c2c(N)nccn12`, for which the NF-kB reporter in assay [1] (setting [4]) was determined as 0.946 ± 0.24; in assay [1] (agonist: LPS 0.1 ug/mL), 1.03 ± 0.077; in assay [1] (agonist: MPLA […]), 0.876 ± 0.068. Besides, the results for the IRF reporter in assay [2] (agonist: 3'3'-cGAMP 10 ug/mL), in assay [2] (agonist: LPS 0.1 ug/mL) and in assay [2] (agonist: MPLA […]) were 0.575 ± 0.019, 1.02 ± 0.11 and 1.03 ± 0.15, respectively. In addition, the viability score in assay [3] is 0.736 (active).

Take `Cl.Clc1ccc2nsnc2c1NC1=NCCN1`: the values for the NF-kB reporter in assay [1] (setting [4]), in assay [1] (agonist: LPS 0.1 ug/mL) and in assay [1] (agonist: MPLA […]) were 0.8 ± 0.14, 0.932 ± 0.14 and 0.993 ± 0.076, respectively. For the same compound, the values for the IRF reporter in assay [2] (agonist: 3'3'-cGAMP 10 ug/mL), in assay [2] (agonist: LPS 0.1 ug/mL) and in assay [2] (agonist: MPLA […]) were 0.791 ± 0.066, 0.995 ± 0.17 and 1.06 ± 0.23, respectively. For the same compound, the viability score in assay [3] is 1 (active).

Turning to `OCCN(CCO)CC(O)Cn1c2ccc(Cl)cc2c2cc(Cl)ccc21` (stereo not drawn), the NF-kB reporter was 0.232 ± 0.013 in assay [1] (setting [4]), 0.503 ± 0.042 in assay [1] (agonist: LPS 0.1 ug/mL) and 0.407 ± 0.024 in assay [1] (agonist: MPLA […]). For the same compound, the values for the IRF reporter in assay [2] (agonist: 3'3'-cGAMP 10 ug/mL), in assay [2] (agonist: LPS 0.1 ug/mL) and in assay [2] (agonist: MPLA […]) were 0.695 ± 0.032, 2.78 ± 0.18 and 1.52 ± 0.18, respectively. In addition, the viability score in assay [3] was 0.0946 (inactive).

With `Cc1c(Cl)cccc1NC(=O)C(Cl)=Cc1ccccc1`, the NF-kB reporter in assay [1] (setting [4]) turned out to be 0.757 ± 0.082; in assay [1] (agonist: LPS 0.1 ug/mL) it was 0.929 ± 0.11; in assay [1] (agonist: MPLA […]) it was 1.07 ± 0.095. Further, the figures for the IRF reporter in assay [2] (agonist: 3'3'-cGAMP 10 ug/mL), in assay [2] (agonist: LPS 0.1 ug/mL) and in assay [2] (agonist: MPLA […]) were 0.799 ± 0.04, 1.13 ± 0.068 and 1.25 ± 0.11, respectively. Further, the viability score in assay [3] was 1.01 (active).
